System: XIP peptide (Xip251-270)
Test: small-molecule binders of XIP peptide, primary screen, biochemical, small-molecule microarray, fluorescence 635/667 nm, 0.5 µg/mL protein (AID 1183)
Details: small-molecule microarray binding, fluorescence 635 nm; higher = more signal

Compound | composite z-score
COC(=O)[C@@]1(Cc2ccccc2)[C@H]2c3cc(C(=O)N(C)C)n(Cc4nc5ccccc5[nH]4)c3C[C@H]2CN1C(=O)c1ccccc1 | 0.784
CC(C)C(=C=CC[C@H](O)c1cccc(OCCO)c1)C[C@H](O)c1ccccn1 | 0.806
COc1ccc(CCNC(=O)[C@@H]2c3ccccc3C(=O)N(C(C)C)[C@H]2c2ccc(CO)cc2)cc1 | -0.898
COCCOC(=O)N1C(=O)[C@@]2(c3cc(C#CCNC(N)=O)ccc31)[C@H](C(=O)Nc1nc3ccccc3s1)[C@H]1C(=O)O[C@H](c3ccccc3)[C@H](c3ccccc3)N1[C@@H]2c1ccc(O)cc1 | 0.321
O=C(c1ccccc1)N1Cc2ccccc2C[C@@]2(N=C(c3ccc(OCCCO)cc3)O[C@H]2c2ccccc2)C1=O | 0.814
CC(=O)NCCCC[C@@H]1NC(=O)[C@H]2C[C@@H](C(=O)NCCCCCN)[C@@H](c3ccc(O)cc3)N2C1=O | 0.562
COc1ccc(NN2C(C(O)c3ccc(F)cc3)C=CC3C(=O)N(C4CCCCC4)C(=O)C32)cc1 (stereo unspecified) | 0.878
C=C(COC)C(=O)CC[C@@H](OC(=O)c1ccccc1-c1ccccc1C(=O)O)c1ccccc1OCCO | 0.17
COc1ccc(C(O)C2C=CC3C(=O)N(C)C(=O)C3N2Nc2ccccc2)cc1 (stereo unspecified) | 0.592
C=CCOC(=O)[C@H]1[C@@H]2C(=O)O[C@@H](c3ccccc3)[C@@H](c3ccccc3)N2[C@@H](c2ccc(OCCOC(=O)[C@H]3C[C@H]4C(=O)NCC(=O)N4[C@H]3c3ccc(O)cc3)cc2)[C@]12C(=O)Nc1ccccc12 | 0.81
CN1C2C=C(c3ccc(CO)cc3)C(C3C(=O)N(C(N)=O)C(=O)C32)C1C1CC1 (stereo unspecified) | 0.0909
C=CCNC(=O)[C@H]1[C@@H]2C(=O)O[C@@H](c3ccccc3)[C@@H](c3ccccc3)N2[C@@H](c2ccc(OCCO)cc2)[C@]12C(=O)Nc1ccc(C#Cc3ccc(OC)cc3)cc12 | 0.773
O=C(N1CCOCC1)[C@]1(CCS(=O)(=O)c2ccccc2)N=C(c2ccc(OCCCO)cc2)O[C@@H]1c1ccccc1 | 0.717
Cc1c(NC(=O)/C(C#N)=C/C=C/c2ccc([N+](=O)[O-])cc2)c(=O)n(-c2ccccc2)n1C | 0.77
COC(=O)C(CC#Cc1ccc2c(c1)[C@]1(C(=O)N2)[C@H](c2ccccc2OCCO)N2[C@H](c3ccccc3)[C@H](c3ccccc3)OC(=O)[C@H]2[C@@H]1C(=O)N1CCN(c2ncccn2)CC1)C(=O)OC | 0.539
C[C@]1(C(=O)NC2CC2)c2ccccc2C(=O)N(Cc2cc(F)cc(C(F)(F)F)c2)[C@H]1c1ccc(CO)cc1 | 0.883
[N-]=[N+]=NCc1ccccc1C[C@@]1(C(N)=O)N=C(c2ccc(OCCCO)cc2)O[C@@H]1c1ccccc1N=[N+]=[N-] | 0.63
C=C(COC)C(=O)CC[C@H](OC(C)=O)c1ccc(CO)o1 | 0.626

Compound | composite z-score
CCCCC=C[C@@H](NC(=O)C(C)(C)C)c1ccccc1 | 0.324
O=C1NC(=O)C2C1C=CC(C(O)C(c1ccccc1)c1ccccc1)N2Nc1ccccn1 (stereo unspecified) | 0.797
CCOC(=O)C[C@H]1[C@H](OC(=O)c2ccc(-c3ccccc3)cc2)[C@@H](NC(=O)C2CCCCC2)c2cc(OCCCO)ccc2N1C(=O)Cc1ccc(OC)cc1 | -0.355
C=CCOC(=O)[C@H]1[C@@H]2C(=O)O[C@@H](c3ccccc3)[C@@H](c3ccccc3)N2[C@@H](c2ccc(OCCOC(=O)[C@H]3C[C@H]4C(=O)NCC(=O)N4[C@H]3c3cccc(OCCO)c3)cc2)[C@]12C(=O)Nc1ccc(I)cc12 | 0.649
CC1CC/C=C\[C@H]2OC34C=CCN(C(C)C)C(=O)[C@H]3N(C(C)CO)C(=O)[C@@H]4C2C(=O)O1 (stereo partly specified) | 0.384
COCCOC(=O)N1C(=O)[C@@]2(c3cc(C#CCNC(N)=O)ccc31)[C@H](C(N)=O)[C@H]1C(=O)O[C@H](c3ccccc3)[C@H](c3ccccc3)N1[C@@H]2c1ccc(O)cc1 | -0.532
[N-]=[N+]=NCc1ccccc1[C@H]1OC(c2ccc(OCCCO)cc2)=N[C@@]1(Cc1ccccc1N=[N+]=[N-])C(=O)O | 0.76
COc1cccc(C)c1NC(=O)O[C@H]1[C@H](OC(=O)Nc2ccc3c(c2)OCO3)[C@H](OC(=O)Nc2ccc3c(c2)OCO3)[C@@H](OC)O[C@@H]1CO | 0.798
CN(C)CCCC[C@@H]1NC(=O)[C@H]2C[C@@H](C(=O)NCCCCCCNC(=O)CS)[C@@H](c3cccc(OCCO)c3)N2C1=O | 0.603
CCCC[C@@H](O)C1=C(C)Cn2c(=O)n(-c3ccccc3)c(=O)n2[C@H]1CO | 0.0389
C=CCN1C(=O)[C@]2(O[C@H](CCO)[C@@H]([Si](C)(C)c3ccc(OC)cc3)[C@@H]2C)c2cc(N3C(=O)c4ccccc4Oc4ccccc43)ccc21 | 0.671
COC(=O)[C@@]1(Cc2ccc(F)cc2)[C@H]2c3cc(C(=O)N4CCCC4)n(C[C@H](O)CO)c3C[C@H]2CN1C(=O)c1ccccc1 | 0.0592
CN1C(=O)C2C(C1=O)C1C=C(CCCO)C2C(C2CC2)N1C (stereo unspecified) | 0.591
C=CCOC(=O)[C@H]1[C@@H]2C(=O)O[C@@H](c3ccccc3)[C@@H](c3ccccc3)N2[C@@H](c2ccc(OCCOC(=O)[C@@H]3C[C@@H]4C(=O)N[C@@H](Cc5ccccc5)C(=O)N4[C@@H]3c3ccc(O)cc3)cc2)[C@]12C(=O)Nc1ccc(I)cc12 | 0.751
[N-]=[N+]=Nc1ccccc1C[C@@]1(C(=O)NCC(O)CO)N=C(c2ccc(OCCCO)cc2)O[C@@H]1c1ccccc1N=[N+]=[N-] (stereo partly specified) | 0.0519
COc1ccc(CCNC(=O)[C@@]2(C)c3ccccc3C(=O)N(Cc3ccc(OC(F)(F)F)cc3)[C@H]2c2ccc(CO)cc2)cc1 | 0.666
CCOC(=O)C1=CC[C@@H](c2ccccc2)N(S(=O)(=O)c2ccc(C)cc2)[C@@H]1C#N | 0.423
[N-]=[N+]=NCc1ccccc1[C@H]1OC(c2ccc(OCCCO)cc2)=N[C@@]1(Cc1ccccc1N=[N+]=[N-])C(=O)N1CCOCC1 | 0.604

— PubChem BioAssay
